# ± gives the standard deviation of the averaged measurements. Over roughly 33,000 sequences, “E-score (dimensionless, -0.5 to 0.5)” has its median near -0.049; the highest 2% begin near 0.37. The sample as a whole holds a higher share of the highest values than the screen did.
# Test system: T1, PmTbr T-box DNA-binding domain (GST fusion)
# T1 sequence: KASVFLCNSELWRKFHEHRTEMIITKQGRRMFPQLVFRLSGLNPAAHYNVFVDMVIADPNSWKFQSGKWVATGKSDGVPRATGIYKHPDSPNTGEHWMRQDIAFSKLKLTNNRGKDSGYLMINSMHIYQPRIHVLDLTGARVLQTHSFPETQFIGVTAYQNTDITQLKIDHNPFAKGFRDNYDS
# Experiment: PBM E-score of 8-mer (E-score (dimensionless, -0.5 to 0.5)); Tbr is Tbrain of the sea star Patiria miniata (Pm) or the sea urchin Strongylocentrotus purpuratus (Sp); higher = stronger binding preference
# Conditions: the construct has about 5 more residues each side
# Method in brief: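 Expression of GST-fused Tbr T-box DNA-binding domains, each holding the full T-box plus roughly five flanking residues, was carried out in BL21 E. coli at 20 °C, with purification by glutathione affinity chromatography. Universal Agilent arrays made double-stranded by primer extension were incubated with the protein at 200 nM in PBS (pH 7.5), then scanned and quantified. All ungapped 8-mers were scored from probe intensities, and each received an enrichment E-score from the Universal PBM Analysis Suite, averaged over duplicate arrays.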
row,Sequence,PBM E-score of 8-mer
1,GGGCGCGA,0.409 ± 0.02
2,ACACCCTC,0.429 ± 0.0062
3,ATCACTTG,0.216 ± 0.045
4,AAGGTTAC,-0.145 ± 0.017
5,ACGGTGCC,0.158 ± 0.032
6,ACGAATTG,0.0628 ± 0.039
7,AAGTTAGC,0.192 ± 0.011
8,ACTTTTAC,-0.0251 ± 0.02
9,ACACACCG,0.125 ± 0.027
10,CACTAGGG,-0.15 ± 0.031
11,AGTGCGAA,0.4725 ± 0.00067
12,CGGAGTCC,-0.183 ± 0.043
13,CGTGCGCA,0.0827 ± 0.019
14,TACGCACA,-0.0799 ± 0.0095
15,AAGGCGAT,0.0522 ± 0.036
16,AGGGTGAC,0.326 ± 0.031
17,AATAAGGT,0.0297 ± 0.12
18,CACCTGAA,0.312 ± 0.0079
19,CAAATGTC,0.0249 ± 0.12
20,TAGTGCCA,0.249 ± 0.0097
21,AGCTGTGG,0.0136 ± 0.075
22,ATTTTTGA,-0.289 ± 0.044

row,Sequence,PBM E-score of 8-mer
1,GTCAAACA,-0.0272 ± 0.074
2,GCGCGATA,0.337 ± 0.011
3,ACGGCTAC,-0.0169 ± 0.0055
4,GTGATAGA,0.297 ± 0.042
5,GTCGACAA,0.295 ± 0.022
6,ACCTTCCA,0.0703 ± 0.049
7,CCTTGTAA,-0.0975 ± 0.037
8,GGTAAACC,0.131 ± 0.039
9,AGGTGTAC,0.218 ± 0.043
10,CGTGCAAA,0.11 ± 0.0028
11,ACAGGTGA,0.406 ± 0.0049
12,ACCCTCAA,0.0906 ± 0.052
13,TAGTGACA,0.398 ± 0.0059
14,CGTACTGA,-0.105 ± 0.017
15,AGCCTAGC,-0.00521 ± 0.12
16,CCCCAGAC,-0.109 ± 0.082
17,AACACTTA,0.42 ± 0.019
18,ACTAGCAA,0.00762 ± 0.0026
19,CATGCAGC,-0.0211 ± 0.03
20,CCCGACCA,-0.0729 ± 0.075
21,ATAGGCAC,-0.0213 ± 0.017
22,GGTGAGAA,0.4754 ± 0.0012

row,Sequence,PBM E-score of 8-mer
1,CAGCGCGA,0.203 ± 0.029
2,AGCAGCAA,-0.118 ± 0.011
3,CCCCTCCG,0.137 ± 0.019
4,ACGCGAAA,0.133 ± 0.039
5,GTCAACAA,0.293 ± 0.013
6,CACAAGTG,0.367 ± 0.0037
7,GAGTGACA,0.373 ± 0.017
8,CCCTTAAG,-0.00471 ± 0.02
9,ACCTTATA,0.221 ± 0.084
10,CCTGGCAC,0.371 ± 0.019
11,ACCTAAGT,0.0966 ± 0.0054
12,CTAGCCAG,-0.185 ± 0.027
13,TCTGCGAA,0.201 ± 0.038
14,GGTGACAA,0.47312 ± 1.4e-05
15,AGCAGGGA,0.00886 ± 0.045
16,ACCTTAAC,0.0595 ± 0.0064
17,CAACTCTG,0.16 ± 0.08
18,GACACTTA,0.3962 ± 0.0036
19,ATCGCACG,0.34 ± 0.023
20,AGCGACAC,0.317 ± 0.054
21,ACGAAGTG,0.291 ± 0.018
22,CCACTTTC,0.104 ± 0.06

row,Sequence,PBM E-score of 8-mer
1,AGACCTAC,-0.292 ± 0.035
2,GCGTGTCA,0.276 ± 0.034
3,AGCAAACA,0.0237 ± 0.023
4,GGCGACAA,0.3812 ± 0.0024
5,ATGGTGTC,0.383 ± 0.02
6,AACCTGAC,0.111 ± 0.026
7,AGTTCACG,0.32 ± 0.02
8,CTTTGCTC,-0.0392 ± 0.02
9,AACCTCAA,-0.113 ± 0.028
10,CGTTAACG,0.266 ± 0.015
11,AGCTGTCA,0.3661 ± 0.003
12,GAGTGCGC,-0.0278 ± 0.044
13,AAACCTGT,0.0415 ± 0.013
14,AGTGTTTC,0.134 ± 0.066
15,CACACCTA,0.476 ± 0.009
16,CGACCTCG,0.14 ± 0.074
17,CACACTTC,0.445 ± 0.005
18,CAGGTGAG,0.422 ± 0.007
19,CGCTCACC,0.0475 ± 0.083
20,ATTCGCAC,0.4784 ± 0.002
